Measurements from PubChem BioAssay AID463254 (National Center for Advancing Translational Sciences (NCATS), 2010).
The campaign covered roughly 330,000 compounds. About 40 (0.01%) were called active. Calls come from the whole dose curve; as a rule, active = well fitted inhibition curve with a large enough effect; inconclusive = small, poorly fitted or top-dose-only effect, or effect the other way; inactive = flat fitted curve, though single readings scatter. The full list was thinned out, with actives kept by preference.

The molecules below were run against Ubiquitin carboxyl-terminal hydrolase 2 (Homo sapiens) (UniProt O75604) (assay: qHTS Assay for Inhibitors of Ubiquitin-specific Protease USP2a Using CHOP2 as the Reporter). Conditions: USP2 core, Ub-CHOP2 coupled fluorogenic reporter, 485/531; series mostly up to 38.3 µM.
Source text: NIH Molecular Libraries Screening Centers Network [MLSCN] NIH Chemical Genomics Center [NCGC] MLSCN Grant: XO1-MH079852-01 PI Name: Nicholson, Ben. Progenra Inc, Malvern, PA NCGC Assay Overview: Homeostasis of cellular proteins is maintained through a combination of synthesis and degradation. The pathway that accounts for the majority of protein degradation is the ubiquitin-proteasomal pathway. Ubiquitin (Ub) is highly conserved in all cells and the generation of a multi-Ub chain typically targets proteins for degradation by the proteasome. However, ubiquitination is highly reversible and dynamic. Deubiquitination, the reverse process, is catalyzed through the action of enzymes referred to as isopeptidases or deubiquitinating enzymes (DUBs). This group of enzymes is collectively responsible for maintaining adequate pools of free ubiquitin and regulating the ubiquitination status of cellular proteins. The class of DUBs referred to as the ubiquitin-specific proteases (USP) family functions endoproteolytically to cleave Ub chains from a wide range of protein substrates. USP2a deubiquitinates fatty acid synthase (FASN) which has recently been identified as an emerging oncology target. To identify inhibitors of USP2a a cell-free assay was employed. […] The reporter enzyme chosen is an enterokinase called CHOP2, which is activated when the Ub is cleaved by USP2. The free and now activated reporter can subsequently act on its reporter substrate. Thus, this coupled assay gives a fluorescent read-out at excitation/emission wavelengths of 485/531. The assay was developed by Progenra, Inc. and has been licensed for sale by LifeSensors, Inc. as Ub-CHOP2-Reporter-Kit (#PR1101).
NCGC Assay Protocol Summary: The assay buffer, prepared fresh at the day of the assay, contains 20mM Tris-HCl pH 8.0, 2mM CaCl2, 2mM beta-Mercaptoethanol, 0.05% CHAPS. 3ul of 20nM (10nM final) USP2 core, which is stored on ice, is dispensed into a medium-binding black solid Kalypsys 1,536 well plate using the Kalypsys dispenser. The assay plate is then pinned with 23nL compound with the Kalypsys pintool in columns 5-48. The controls are pinned as follows: column 1 two-fold dilutions of 2M NEM in duplicate; column 2 2M NEM (final concentration 38.2mM); column 3&4 DMSO. The assay plate is incubated at RT for 30min. Subsequently, 1.5uL of 100nM (25nM final) Ub-CHOP2 and 1.5uL of 100nM (25nM final) Reporter Substrate (both stored on ice and protected from light) were dispensed into the plate using the Kalypsys dispenser. Plates were read after 60min RT incubation on a ViewLux (Perkin Elmer) plate reader using the following wavelengths Ex 485nm /Em 531nm. Data were normalized to the to AC100 inhibition (NEM). Concentration-response curves were fitted to the normalized data and the concentration-response curves were then classified based on curve quality (r2), response magnitude and degree of measured activity. The time zero reading was used to flag fluorescence artifacts. Keywords: ubiquitination, deubiquitination, proteases, profluorescent, MLSMR, MLPCN, NIH Roadmap, qHTS, NCGC

Sequence of Ubiquitin carboxyl-terminal hydrolase 2 (Homo sapiens) (O75604 whole entry, looked up): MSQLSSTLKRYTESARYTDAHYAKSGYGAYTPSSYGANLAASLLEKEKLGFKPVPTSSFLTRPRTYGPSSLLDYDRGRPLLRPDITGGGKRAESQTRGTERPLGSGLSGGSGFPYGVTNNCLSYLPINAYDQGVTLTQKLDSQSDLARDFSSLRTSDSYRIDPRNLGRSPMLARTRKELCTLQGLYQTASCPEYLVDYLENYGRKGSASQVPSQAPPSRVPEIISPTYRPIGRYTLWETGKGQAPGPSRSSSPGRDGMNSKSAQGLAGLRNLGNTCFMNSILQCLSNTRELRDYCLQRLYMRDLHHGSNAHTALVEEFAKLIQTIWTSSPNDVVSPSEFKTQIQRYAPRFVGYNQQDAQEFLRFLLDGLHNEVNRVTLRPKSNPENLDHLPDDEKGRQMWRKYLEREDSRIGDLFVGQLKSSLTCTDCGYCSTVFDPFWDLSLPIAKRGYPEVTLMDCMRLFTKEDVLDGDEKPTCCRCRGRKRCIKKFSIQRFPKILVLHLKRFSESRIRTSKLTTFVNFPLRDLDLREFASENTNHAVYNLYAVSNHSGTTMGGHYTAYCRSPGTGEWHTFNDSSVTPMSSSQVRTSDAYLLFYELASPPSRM

Activity change, negative = inhibition, inactive:
O=C(CSc1ncnc2c1oc1ccccc12)NC1CCCC1
COc1ccc(-c2[nH]ncc2CN(Cc2nccn2C)C(C)C)cc1F
CC1O[C@H](OC2C(COC3OC(CO)C(O)[C@H](O)C3O)OC(OC3CC[C@]4(C)C(CC[C@@]5(C)[C@@H]4C=C[C@]46OC[C@@]7(CCC(C)(C)C[C@H]74)C(O)C[C@@]56C)C3(C)C)C(O)C2O)C(O)C(O)C1O (stereo partly drawn)
C=CCN(c1ccc(C(N)=O)cc1)S(C)(=O)=O
CC1CCN(C(=O)c2ccc(S(=O)(=O)Cc3cc(F)ccc3F)c([N+](=O)[O-])c2)CC1
C/C(=N\NC(=O)NC1CCCCC1)c1ccc(OC(F)F)cc1OC(F)F
CC(C)NC(=O)C(=O)NCCCOC(C)C
CCNC(=S)N(CCN(CC)CC)Cc1cc2cc3c(cc2[nH]c1=O)OCO3
Cc1ccc(NC(=O)CC2C(=O)N(Cc3ccccc3)C(=S)N2NC(=O)c2cccc(F)c2)c(C)c1 (stereo not drawn)
C=CC[n+]1c(-c2ccc(C)cc2)csc1NNC(=O)Nc1ccccc1
O=C1C=CC(=O)N1c1ccc(N2CCCCC2)cc1
COc1ccc2c3c(c(=O)oc2c1)C1O[C@](CCCCN2C(=O)c4ccccc4C2=O)(Cc2c1ccc1ccccc21)O3 0.0315% [at 7.66 µM]
COc1ccc(Br)cc1CN(C)CC(=O)Nc1cc(Cl)cc(Cl)c1
O=C(Oc1ccc([N+](=O)[O-])cc1)c1ccc(Cl)c(S(=O)(=O)N2CCCCC2)c1
CC(C)N1C(=O)N(c2ccccc2)C(C)(O)CC1(C)C (stereo not drawn)
COc1ccc(C(=O)N2CCc3cc(OC)c(OC)cc3C2c2cccc([N+](=O)[O-])c2)cc1 (stereo not drawn)
O=[N+]([O-])C(=c1ccc2c(c1)N1C3=C(CCCC3)CC3CCCCC31N=2)[N+](=O)[O-] (stereo not drawn)
CC(C)CN(C(=O)CSc1nncn1C)C1CCS(=O)(=O)C1 (stereo not drawn)
CC(C)(C)NC(=O)CSC(=Nc1ccccc1F)NC#N
[O-][n+]1c2c(nn1-c1ccc(Cl)c(Cl)c1)-c1nonc1CC2
CC(C)(C)[Si](OCC[C@@H]1C[C@@]1(C)[C@@H](NP(=O)(c1ccccc1)c1ccccc1)c1ccccc1)(c1ccccc1)c1ccccc1
Cc1coc2c(O)cc3c(c12)OC1(N2CCCCC2)C(=O)NCCCC31 (stereo not drawn)
CC(C)(C)C(=O)NC1CC2CCCC(C1)N2C(=O)Nc1ccccc1F (stereo not drawn)
COc1ccc(C(=O)/C=C/c2ccc(-c3ccccc3)cc2)cc1CSCC(=O)O
Cc1ccc(C2NC(C(=O)O)CS2)cc1 (stereo not drawn)
CCCCCCCCn1c2c(c(=N)c3c1CCC3)CCCC2
CCCOc1ccc(C(=O)C(CCC(CNCC)C(=O)c2ccc(OCCC)cc2)CNCC)cc1 (stereo not drawn)
CCOC(=O)c1c(NC(=O)CCCN2CCOCC2)sc2c1CC(C)(C)OC2
